Measured values reported in PubChem BioAssay AID463173 (ICCB-Longwood Screening Facility, Harvard Medical School, 2010).
The whole screen tested about 52,000 compounds, of which about 1,700 (3.3%) were called active. The sample holds actives, similar compounds and a random draw of the others, so the mix is not that of the screen. Cut-off read from the data, not from the text of the source: active = survival mostly below about 52% (no sharp cut-off); inactive = mostly above about 56%.

Each compound was assayed on Wild type (assay: S. aureus survival, RN4220 and DeltatarO strains – OD600, teichoic acid synthesis inhibitors, primary screen (AID 463173)). Conditions: S. aureus RN4220 wild type/DeltatarO growth, OD600, 18 h, hits give low values, screened at 18.75 µg/mL (by protocol).

Compound	survival
CCOc1ccc(OCC)c(NC(=O)c2cnn(-c3ccc(F)cc3)c2C2CCN(C(=O)OC(C)(C)C)CC2)c1	14% (active)
COc1ccc(NC(=O)c2cc3c(C)nn(-c4ccccc4)c3s2)c(OC)c1	63% (inactive)
CCc1ccc(-n2nc(C)c3c(C(=O)Nc4cccc(C(F)(F)F)c4)cc(C)nc32)cc1	-3% (active)
CCCOc1ccc(C2c3c(-c4ccccc4O)n[nH]c3C(=O)N2Cc2cccnc2)cc1 (stereo not drawn)	3% (active)
Cc1nc(SCC(N)=O)c2c3c(sc2n1)CCCC3	90% (inactive)
O=S(=O)(c1ccccc1)c1nc(-c2ccc(F)cc2)oc1N1CCCCCC1	19% (inactive)
Cc1cccc(CNC(=O)CCn2ccc3cc(S(=O)(=O)N4CCCC4)ccc32)c1	76% (inactive)
COc1ccc(-c2nc(-c3ccccc3)c(-c3ccccc3)[nH]2)cc1Br	81% (inactive)
CCCOc1ccccc1C1C(C(=O)Nc2ccccc2)=C(C)Nc2nnnn21 (stereo not drawn)	134% (inactive)
CCCCN(C)C(=O)CSc1nc2ccccc2nc1Cc1ccc(C)cc1	0% (active)
CCOc1ccc(CNC(=O)c2cc3c(=O)n(Cc4cccs4)ccc3nc2C)cc1	118% (inactive)
Cc1ccccc1C(=O)Nc1c(C)nc2ccccn2c1=O	10% (active)
Cc1ccc2oc(=O)n(CCCOc3ccccc3Cl)c2c1	-10% (active)
O=C(COc1ccccc1)Nc1ccc(C(=O)OCc2cc(=O)n3nc(C4CC4)sc3n2)cc1	64% (inactive)
Cc1ccc(C(=O)/C=C/c2cn(CC(O)CN3CCCCCC3)c3ccccc23)cc1 (stereo not drawn)	28% (active)
Cc1cccc(OCC(=O)Nc2cccc(-c3nc4ccccc4s3)c2)c1	5% (active)
CN(C(=O)c1c[nH]c2ccc(S(=O)(=O)Nc3cccc(C(F)(F)F)c3)cc2c1=O)C1CCCCC1	71% (inactive)
Cc1ccc(-c2nc(NC(=O)CSc3ncnc4sc5c(c34)CCC(C)C5)ns2)cc1 (stereo not drawn)	75% (inactive)
CN1CCN(c2ncc3c(n2)CCN(Cc2ccccc2Cl)C3)CC1	71% (inactive)
CC(C)c1ccc(Nc2c(-c3ccccc3O)nc3cnccn23)cc1	61% (inactive)
COc1ccccc1OCCn1c(NC(=O)c2ccccc2Cl)nc2ccccc21	-10% (active)
CN(Cc1ccccc1)c1ccc(-c2nc(-c3ccccn3)no2)cc1[N+](=O)[O-]	67% (inactive)

Compound	survival
Cc1cn(C)c(CC(=O)NCc2cccc(Cl)c2)c1C(=O)O	-3% (active)
CCOc1ccccc1CC1C(=O)Nc2ccc(Br)cc21 (stereo not drawn)	73% (inactive)
Cc1cc(N2CCCCC2)nc2ccc(NC(=O)c3cccc(Cl)c3)cc12	-2% (active)
Cc1cccc(N2CCCC2=Nc2ccc(Br)cc2C#N)c1	116% (inactive)
COc1cccc(NC(=O)C2CCC(CNS(=O)(=O)c3ccc4c(c3)CC(C)N4C(C)=O)CC2)c1 (stereo not drawn)	95% (inactive)
Cc1ccc(C(=O)CC2(O)C(=O)N(Cc3ccccc3F)c3ccccc32)cc1 (stereo not drawn)	71% (inactive)
CCCc1ccc(OC(C)C(=O)Nc2sc3c(c2C(=O)OC)CCCCC3)cc1 (stereo not drawn)	-2% (active)
CCCCn1c2ccc(F)cc2c2nnc(SCCN3CCCCC3)nc21	139% (inactive)
Cc1c(-c2nsc(NC(=O)c3ccccc3)n2)nnn1-c1ccc(C(F)(F)F)c(Cl)c1	80% (inactive)
COc1cccc(CNC(=O)C(NS(=O)(=O)c2cccs2)C(C)C)c1 (stereo not drawn)	94% (inactive)
Cc1ccccc1OCC(=O)Nc1sc2c(c1C(=O)OC(C)C)CCCC2	69% (inactive)
Cc1ccc(CCNC(=O)CCS(=O)(=O)c2cc3c(cc2Cl)NC(=O)CO3)cc1	91% (inactive)
Cc1cccc(-n2ncc(C(=O)Nc3ccc4c(c3)OCO4)c2C2CCN(C(=O)OC(C)(C)C)CC2)c1	89% (inactive)
CCN(C(=O)c1sc2nc3n(c(=O)c2c1C)CCCCC3)c1ccc(OC)cc1	83% (inactive)
CCCCCn1c(CCCNC(=O)c2cccc(C)c2)nc2ccccc21	50% (inactive)
Cc1cc(=O)n(Cc2c(F)cccc2Cl)c2c1c(C)nn2C	71% (inactive)
COC(=O)CCN(c1ccccc1)S(=O)(=O)c1cc(-c2cc(C)no2)ccc1OC	90% (inactive)
CCOC(=O)c1c(NC(=O)COc2ccc(OC)cc2)sc(C(=O)N(CC)CC)c1C	-8% (active)
O=C(CCC(=O)N1CC2CCCN2c2ccccc21)NCc1ccccc1 (stereo not drawn)	88% (inactive)
O=C(Nc1cccc(Cl)c1)c1c(NC(=O)C(F)(F)F)sc2c1CCCC2	-2% (active)
COc1cccc(Cn2c(=O)cc(C)c3c(C)nn(C)c32)c1	85% (inactive)
COc1cc2ccccc2cc1C(=O)Nc1cc(-c2nc3ccccc3o2)ccc1C	126% (inactive)

Compound	survival
Cc1csc2nc(COC(=O)c3cccc(NC(=O)c4cccc(Cl)c4)c3)cc(=O)n12	-1% (active)
CCCC(=O)Nc1ccc(NC(=O)c2sc3ccccc3c2Cl)cc1	128% (inactive)
Cc1ccc(NC(=O)Cn2cc(C#N)c3ccccc32)cc1	113% (inactive)
COCc1[nH]nc2c1C(c1ccccc1C(F)(F)F)C(C#N)=C(N)O2 (stereo not drawn)	114% (inactive)
COCCn1c(SCC(=O)c2c(C)[nH]c3ccccc23)nc2cc(C(=O)NC(C)C)ccc2c1=O	74% (inactive)
CCn1cc(C(=O)NCCc2ccccc2)c(=O)c2cc(S(=O)(=O)N3CCOCC3)ccc21	85% (inactive)
Cc1ccc(OCC(=O)Nc2ccc(S(=O)(=O)Nc3ncccn3)cc2)c(C(C)(C)C)c1	64% (inactive)
CC(C)(C)c1cn2ccc3ccccc3c2n1	113% (inactive)
CCOC(=O)c1cnc2c(Cl)c(Cl)ccc2c1Nc1ccc(N(C)C)cc1	80% (inactive)
Cc1ccc(-c2cc(C(=O)Oc3ccccc3)c3cc(C)ccc3n2)cc1	65% (inactive)
CC(C)c1ccc(NC(=O)CN2C(=O)COc3ccc(S(=O)(=O)N4CCCCCC4)cc32)cc1	109% (inactive)
CC(=O)Nc1ccc(NS(=O)(=O)c2c(C(=O)N3CCC(C)CC3)c(C)n(C)c2C)cc1	-3% (active)
COc1ccc(OC)c(NC(=O)CN2C(=O)CCc3cc(S(=O)(=O)N4CCCCC4)ccc32)c1	0% (active)
CCOc1ccc(C(=O)c2cn(CC(=O)Nc3cc(OC)ccc3OC)c3cc(OC)c(OC)cc3c2=O)cc1	68% (inactive)
CCOC(=O)c1ccccc1NC(=O)CSc1nc(=O)[nH]c2c1CCC2	77% (inactive)
CCN(CC)CCN(C(=O)c1ccco1)c1nc2c(C)cccc2s1	98% (inactive)
COc1ccc2c(c1)c1c(c(=O)n(Cc3ccccc3)c(=O)n1CC(=O)Nc1ccc(C)cc1C)n2C	-4% (active)
CCOC(=O)c1cnc2ccccc2c1Nc1ccc(N2CCOCC2)cc1	68% (inactive)
CCOc1ccc(-n2cc(-c3ccccc3)c3c(NCCc4ccccc4)ncnc32)cc1	74% (inactive)
COc1ccc(C(=O)N2c3ccc(C)cc3C(C)(c3ccccc3)CC2(C)C)cc1 (stereo not drawn)	45% (inactive)
COc1ccc2c(c1)c1c(c(=O)n(-c3ccccc3C)c(=O)n1CC(N)=O)n2C	82% (inactive)
COc1ccc(COC(=O)c2[nH]c3c(c2C)C(=O)CC(c2ccc(OC)c(OC)c2)C3)cc1 (stereo not drawn)	92% (inactive)

Compound	survival
CCOC(=O)c1c(NC(=O)CS(=O)(=O)c2ccc(C)cc2)sc2c1CCCCC2	87% (inactive)
COCCNC(=O)CSc1nc(-c2ccccc2)[nH]c1-c1ccc(OC)cc1	74% (inactive)
COc1ccc(C2=C/C(=C/c3ccco3)C(=O)O2)cc1	117% (inactive)
COc1ccc(C(=O)Nc2c(C(=O)c3ccccc3)oc3ccccc23)cc1	75% (inactive)
CCc1nn(CC(=O)Nc2ccc(C)c(F)c2)c(=O)c2cc3cc(C)ccc3n12	109% (inactive)
COc1ccc(-c2nc(N)n(C(C)=O)n2)cc1	107% (inactive)
CCOC(=O)c1ccc(NC(=O)CC2Nc3ccccc3NC2=O)cc1 (stereo not drawn)	62% (inactive)
CCCCC(=O)Oc1ccc2oc(-c3ccc(OC)cc3)cc(=O)c2c1	69% (inactive)
CCOc1ccc(NC(=O)CSc2ncc3c(n2)-c2ccccc2N(Cc2ccccc2C)S3(=O)=O)cc1	63% (inactive)
CCc1ccc(-c2nc(CSCC(=O)NCc3ccc(C)cc3)c(C)o2)cc1	0% (active)
CCOC(=O)c1c(Nc2cccc(O)c2)nnc(-c2ccccc2)c1-c1ccccc1	44% (inactive)
Clc1cccc(CNc2ncnc3c2nc2n3CCCC2)c1	92% (inactive)
Cc1ccc(-n2c(=O)c3cccnc3n2CC(=O)Nc2ccc(C)cc2Cl)cc1	113% (inactive)
CCOc1ccc(Cn2c(CNS(=O)(=O)c3ccc([N+](=O)[O-])cc3)nc3cccnc32)cc1	87% (inactive)
Cc1cc(NC(=O)CSc2nc(-c3cccc(F)c3)nc3c2c(=O)n(C)c(=O)n3C)no1	68% (inactive)
Cc1ccccc1Nc1c(-c2cccc(Cl)c2)nc2ncccn12	83% (inactive)
CC(=O)N1CCCc2cc(S(=O)(=O)N(C)CC(=O)Nc3cccc(Cl)c3C)ccc21	68% (inactive)
Cc1ccc(Cc2c(C)nc3nc(SCC(=O)NCCC(C)C)nn3c2C)cc1	64% (inactive)
Cn1c(CNc2cccc(C(F)(F)F)c2)n[nH]c1=S	111% (inactive)
Cc1ccc(NC(=O)c2ccc(Cl)cc2Cl)c(C(=O)c2ccccc2)c1	1% (active)
Cc1ccc2nc(COc3ccccc3NC(=O)c3ccccc3F)cc(=O)n2c1	80% (inactive)
O=C(O)CCC(=O)NC(c1ccccc1)c1ccccc1	108% (inactive)
